Most compounds without a hit are left out; they make up all but 2.8% or so of the library.
GALC G270D act: enhancers of human galactocerebrosidase G270D mutant activity in cells. P54803. 145M-Twi-hGALC-G270D cells (Twitcher mouse brain line with human GALC G270D), HMU-beta-Gal fluorescence, 48 h. Potency, µM (highest dose often 57.5 µM), actives largely listed as activators. hit rate 0.1% among 45,000. AID 1159614; also: potency is read from the fitted curve at half-maximal effect; 0% is about no effect; nearly all actives have a fitted effect of over 65% in size
Target sequence (P54803 whole entry G286D): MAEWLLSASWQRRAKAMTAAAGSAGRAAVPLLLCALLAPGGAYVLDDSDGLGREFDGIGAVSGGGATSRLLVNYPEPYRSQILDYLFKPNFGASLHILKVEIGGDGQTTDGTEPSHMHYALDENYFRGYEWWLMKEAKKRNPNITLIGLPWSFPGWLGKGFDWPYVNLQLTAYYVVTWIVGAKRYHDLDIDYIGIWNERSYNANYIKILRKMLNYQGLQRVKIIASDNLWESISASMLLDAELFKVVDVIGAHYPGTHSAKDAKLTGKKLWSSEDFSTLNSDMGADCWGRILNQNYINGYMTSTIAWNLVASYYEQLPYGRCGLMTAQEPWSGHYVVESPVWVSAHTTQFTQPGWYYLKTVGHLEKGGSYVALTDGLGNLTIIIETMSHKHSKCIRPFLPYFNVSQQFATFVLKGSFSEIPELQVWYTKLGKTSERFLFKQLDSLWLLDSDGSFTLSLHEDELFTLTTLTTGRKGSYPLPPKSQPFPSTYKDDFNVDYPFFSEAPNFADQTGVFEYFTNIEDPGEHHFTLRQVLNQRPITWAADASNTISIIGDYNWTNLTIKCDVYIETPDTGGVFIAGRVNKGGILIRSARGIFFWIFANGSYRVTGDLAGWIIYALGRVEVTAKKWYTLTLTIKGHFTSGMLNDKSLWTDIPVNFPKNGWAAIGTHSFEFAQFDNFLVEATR
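Fluorescence readout: HMU-β-gal cleavage by mutant GALC (0.1 mM final, citrate/phosphate pH 5.2 with 1 mg/mL taurocholate), stopped with carbonate/bicarbonate plus Triton X-100. Cells: murine Twitcher 145M-Twi expressing human G270D GALC; qHTS for activators.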
FH mod: Identification of activators of human fumarate hydratase by quantitative high-throughput screening; Fumarate hydratase, mitochondrial (Homo sapiens), P07954; FH coupled MDH/diaphorase resazurin fluorescence, 15 min; Potency, µM (titrated, usually from 79.9 µM), inactives show at the top dose activity change, negative = inhibition, most hits filed as inhibitors; hit rate 0.22% among 54,000; AID 1347055, 2019; also: potency is read from the fitted curve at half-maximal effect; % is scaled to controls: 0 for no effect and ±100 for the full control effect; the screen sought activators but most active calls are inhibition curves; nearly all actives have a fitted effect of over 45% in size
B2AR arrestin ag: agonists recruiting beta-arrestin to human beta2-adrenergic receptor. HTLA Tango cells, beta-arrestin recruitment, luciferase luminescence, 18 h. 44,000 tested, under 10 active. Potency, µM (series often up to 46.1 µM), actives largely listed as activators. AID 1347077. P07550;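 also: potency is read from the fitted curve at half-maximal effect; 0% = DMSO and full agonism = EC100 isoproterenol or metaproterenol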
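Tango cells expressing recombinant beta2-AR and beta-arrestin were treated with compounds (up to 46 microM titration) in DMEM with 1% FBS for 18 hr at 37 degrees C. Beta-arrestin recruitment drove tTA-dependent luciferase, read by luminescence; curves were fitted and classed.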
DRV1 agonist: activates human resolvin D1 receptor GPR32. O75388. CHO-K1 GPR32 beta-arrestin PathHunter luminescence, 90 min; zero percent set by DMSO-only wells. activation, % at 76.9 µM. hit rate 2.5% among 48,000;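 active = activation of at least 60% and not above a set upper limit, about 1 call in 100 departs from these limits; inconclusive = activation of 40% to 60%, or above that upper limit; inactive = activation under 40%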; also: 0% is about no effect
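Step 1: seed CHO-K1 GPR32 beta-arrestin cells, 2,500/well, overnight at 37 °C. Step 2: add compounds, 90 min at 37 °C. Step 3: detection reagent, 1 h ambient, then luminescence.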
An asterisk follows results filed as active; i = inactive; u = inconclusive; x = not tested or not shown; [ ] = remark or other dose. Unless noted, calls follow the shape of the dose curve; as a rule, active = well fitted curve in the direction sought with a large enough effect; inconclusive = small, poorly fitted or top-dose-only effect, or another doubt; inactive = no such curve, though single readings can be large; an effect the other way counts as inactive or inconclusive.

SMILES	GALC G270D act	FH mod	B2AR arrestin ag	DRV1 agonist
CCOC(=O)c1c(N)n(-c2cccc(OC)c2)c2nc3ccccc3nc12	3.98µM*	-2.6%	i	1.5
COc1ccc(CCc2nc3c(C)c(-c4c(C)noc4C)c(C)cc3n2CCN2CCOCC2)cc1	x	7.6%	x	x
C[C@@H]1O[C@@H](O[C@H]2[C@@H]3C=CO[C@@H](O[C@@H]4O[C@H](CO)[C@@H](O)[C@H](O)[C@H]4O)[C@@H]3[C@@]3(CO)O[C@@H]23)[C@H](O)[C@H](OC(=O)/C=C/c2ccc(O)c(O)c2)[C@H]1O	x	-0.9%[20.6 µM]	x	x
CCCCCC=CCC=CCCCCCCCC(=O)OCC	i	-13.3%[53.3 µM]	x	63.3*
COCCCn1c(=N)c(C(=O)NC2CCCC2)cc2c(=O)n3cc(C)ccc3nc21	i	0.6%	i	-0.1
CCc1ccc(NC(=O)CN2C(=O)c3cccc4cccc2c34)cc1	x	x	i	120.2*
CN(C)c1cccc(-c2c3c(=O)n(-c4ccccc4Cl)[nH]c3cc(=O)n2C)c1	x	-17.9%	x	x
CCN(CCCNC(=O)c1cc2c(=O)n(C)c3ccccc3c2s1)c1ccccc1	i	1.2%	i	70.3*
COC1=C(OC)C(=O)C(CCCCCCCCCCO)=C(C)C1=O	i	19.3µM*	x	46.3
Cc1ccc(NC(=O)c2ccc3snnc3c2)cc1Cl	i	-2.0%	i	95.1*
COc1c2c(c(C)c3c1C(=O)OC3)O[C@@]1(C)CCC3(C(C)(C)O)OC(=O)CC[C@]3(C)[C@H]1C2 (stereo partly drawn)	x	-0.2%[53.3 µM]	x	x
Cc1cc(C)cc(NC(=O)c2ccc3oc(=O)c(S(=O)(=O)c4ccc(F)cc4)cc3c2)c1	i	3.3%	i	102.8*
O=C(Cn1c(SCC(=O)Nc2ccc(F)cc2)nc2ccccc21)NCc1ccccc1Cl	i	6.2%	i	70.1*
COc1ccccc1NC(=O)Cn1nnc(C(=O)NCc2ccc3c(c2)OCO3)c1N	i	-3.2%	i	42.4
CCc1cccc(NC(=O)Cn2c(=O)ccc3cc(S(=O)(=O)N4CCC(C)CC4)ccc32)c1	i	-18.2%	i	12.2
COc1ccccc1CCNC(=O)C(=O)NCC(c1ccco1)S(=O)(=O)c1cccs1 (stereo not drawn)	i	14.7%	i	-11.5
Cc1cc(C)c(C#N)c(SCC(=O)Nc2ccccc2C#N)n1	u	-6.0%	i	6.6
CC(C)(C)C(=O)Nc1ccc2nc(SCc3ccccc3)sc2c1	i	-13.3%	i	120.0*
CCn1c(CN2CCCCC2)nc2cc(NC(=O)c3ccc([N+](=O)[O-])cc3)ccc21	i	4.8%	i	70.5*
CC(C)c1ccc(S(=O)(=O)c2cnc(SCC(=O)Nc3cccc(C(F)(F)F)c3)nc2N)cc1	i	u	i	76.4*
CCn1c(=O)cc(OCC(=O)NCc2ccccc2Cl)c2ccccc21	i	1.8%	i	71.5*
O=C(NCCc1ccc(Cl)cc1)c1cc2c(s1)-c1ccccc1OC2	i	-3.9%	i	62.4*
COc1ccc(CCN2CCC(Nc3nc4ccccc4n3Cc3ccc(F)cc3)CC2)cc1	i	-9.3%[53.3 µM]	x	94.6*
Cc1ccc(NC(=O)CN2C(=O)COc3ccc(S(=O)(=O)N4CCCCC4)cc32)cc1Cl	i	-9.3%	i	-29.9
COc1cc2c(cc1NS(=O)(=O)c1ccc(Br)cc1C)n(C)c(=O)n2C	x	-1.6%	x	x
SMILES	GALC G270D act	FH mod	B2AR arrestin ag	DRV1 agonist
Cc1cccc(OCC(=O)Nc2ccc3nc(Nc4cccc(C(F)(F)F)c4)cc(C)c3c2)c1	i	-1.8%	i	75.7*
Clc1cccc(-n2ncc3c(NCCCc4ccccc4)ncnc32)c1	i	-18.1%	i	u
CC1(C)CC[C@]2(C(=O)O)CC[C@]3(C)C(=CCC4[C@@]5(C)C[C@@H](O)[C@H](O)[C@@](C)(CO)C5CC[C@]43C)[C@@H]2[C@@H]1O (stereo partly drawn)	x	-3.4%[53.3 µM]	x	x
CC(=O)O[C@]1(C(C)=O)CC[C@H]2[C@@H]3C[C@H](C)C4=CC(=O)C=C[C@]4(C)[C@@]3(F)[C@@H](O)C[C@@]21C	x	-1.7%	x	x
O=c1cc2nc(-c3cccs3)nc(SCCOc3ccc(Cl)cc3)n2[nH]1	i	-18.5%	i	-0.8
Nc1n[nH]c(N)c1N=Nc1ccc(O)cc1	x	-14.6%	x	x
